# Test results published in PubChem BioAssay AID624141 (Broad Institute, 2012).
# Hit rate of the full screen: of about 17,000 compounds, about 260 (1.5%) were called active. The sample holds actives, similar compounds and a random draw of the others, so the mix is not that of the screen.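 How the source made its calls: active means spot fluorescence over background with P-value below 7% in all four replicate spots, showing protein binding; inactive means the rest.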
# Target: Myc proto-oncogene protein (Homo sapiens) (UniProt P01106)
# Sequence (P01106 whole entry, looked up): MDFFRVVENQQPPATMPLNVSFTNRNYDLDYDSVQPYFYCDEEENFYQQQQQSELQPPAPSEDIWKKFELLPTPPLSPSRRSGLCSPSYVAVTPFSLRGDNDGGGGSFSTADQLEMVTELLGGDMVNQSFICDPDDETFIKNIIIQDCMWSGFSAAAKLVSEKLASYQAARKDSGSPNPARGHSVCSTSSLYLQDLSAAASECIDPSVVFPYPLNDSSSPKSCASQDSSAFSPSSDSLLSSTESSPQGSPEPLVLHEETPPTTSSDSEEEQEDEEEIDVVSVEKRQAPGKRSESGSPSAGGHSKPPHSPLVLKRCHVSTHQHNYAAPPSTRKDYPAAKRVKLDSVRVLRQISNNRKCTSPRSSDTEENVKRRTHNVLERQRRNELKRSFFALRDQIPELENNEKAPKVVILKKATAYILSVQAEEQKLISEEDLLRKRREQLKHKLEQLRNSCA
# Assay: small molecules binding His-tagged c-Myc – biochemical, small molecule microarray, anti-His fluorescence, primary screen (AID 624141)
row,Structure (SMILES),outcome
1,C[C@H](CO)N1C[C@H](C)[C@H](CN(C)C(=O)Oc2ccc3ccccc3c2)OCc2cnnn2CCCC1=O,inactive
2,COc1ccc2[nH]cc(CCNCc3ccc(Br)cc3)c2c1,inactive
3,c1ccc(CCCCN2CCC(c3ccccc3)CC2)cc1,inactive
4,CN[C@@H]1C[C@H]2O[C@@](C)([C@@H]1OC)n1c3ccccc3c3c4c(c5c6ccccc6n2c5c31)C(=O)NC4,inactive
5,c1cncc(CNCCc2c[nH]c3ccccc23)c1,active
